Experimental data reported in the supplement of paper PMC6555819.

How the values were obtained:
Test in all cases: PBM binding z-score (relative to random genomic background probes); higher = stronger binding; sequences stand for … in GC…GCGATTGACAGCGTAGAATGAAGG
[1] = tested on: FXR:RXRa (NR concentration 270 nM, RXRa partner concentration 90 nM)
Outline: (§1)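 Random background probes are the reference for binding z-scores. These scores derive from regression-normalized fluorescence on custom Agilent 4×180K protein-binding microarrays incubated 1 h with ligand-free nuclear receptor dimers. Binding was detected with antibodies against each partner (one per run).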

[2] = tested on: LXRa:RXRa (NR concentration 270 nM, RXRa partner concentration 90 nM)
Outline: as §1

[3] = tested on: LXRa homodimer (NR concentration 270 nM)
Outline: as §1

[4] = tested on: LXRb:RXRa (NR concentration 270 nM, RXRa partner concentration 90 nM)
Outline: as §1

[5] = tested on: LXRb homodimer (NR concentration 270 nM)
Outline: as §1

[6] = tested on: PPARa:RXRa (NR concentration 270 nM, RXRa partner concentration 90 nM)
Outline: as §1

[7] = tested on: PPARg:RXRa (NR concentration 180 nM, RXRa partner concentration 90 nM)
Outline: as §1

[8] = tested on: PPARg:RXRa 270nM:90nM, anti-RXR (NR concentration 270 nM, RXRa partner concentration 90 nM)
Outline: as §1

[9] = tested on: PPARg:RXRa 30nM:10nM, anti-RXR (NR concentration 30 nM, RXRa partner concentration 10 nM)
Outline: as §1

[10] = tested on: PPARg:RXRa 90nM:30nM, anti-RXR (NR concentration 90 nM, RXRa partner concentration 30 nM)
Outline: as §1

[11] = tested on: PPARg:RXRa DBDmut IVT, anti-RXR (DBD mutation: RXRa K156A/R161A, NR concentration 270 nM, RXRa partner concentration 90 nM)
Outline: as §1

[12] = tested on: PPARg:RXRa IVT, anti-PPARg (NR concentration 270 nM, RXRa partner concentration 90 nM)
Outline: as §1

[13] = tested on: PPARg DBDmut:RXRa IVT, anti-PPARg (DBD mutation: PPARg1 K132A/R137A, NR concentration 270 nM, RXRa partner concentration 90 nM)
Outline: as §1

[14] = tested on: PPARg DBDmut IVT, anti-PPARg (DBD mutation: PPARg1 K132A/R137A, NR concentration 270 nM)
Outline: as §1

[15] = tested on: PPARg homodimer (NR concentration 180 nM)
Outline: as §1

[16] = tested on: PXR:RXRa (NR concentration 270 nM, RXRa partner concentration 90 nM)
Outline: as §1

[17] = tested on: PXR homodimer (NR concentration 270 nM)
Outline: as §1

[18] = tested on: RARa:RXR (NR concentration 270 nM, RXRa partner concentration 90 nM)
Outline: as §1

[19] = tested on: RARa homodimer (NR concentration 270 nM)
Outline: as §1

[20] = tested on: RARb:RXRa (NR concentration 270 nM, RXRa partner concentration 90 nM)
Outline: as §1

Sequence | PBM binding z-score [1] | PBM binding z-score [2] | PBM binding z-score [3] | PBM binding z-score [4] | PBM binding z-score [5] | PBM binding z-score [6] | PBM binding z-score [7] | PBM binding z-score [8] | PBM binding z-score [9] | PBM binding z-score [10] | PBM binding z-score [11] | PBM binding z-score [12] | PBM binding z-score [13] | PBM binding z-score [14] | PBM binding z-score [15] | PBM binding z-score [16] | PBM binding z-score [17] | PBM binding z-score [18] | PBM binding z-score [19] | PBM binding z-score [20]
GGAACGAGTGCAAGTTGATAGCAGAGTTTGATGG | -0.219 | -0.282 | -0.428 | -0.496 | -0.508 | -0.279 | 0.107 | -0.41 | -0.349 | -0.508 | -0.142 | -0.639 | 0.145 | -0.69 | -0.875 | 0.885 | 1.16 | -0.297 | -1.23 | 0.365
TAGCCTAGGTCACGCGGGCCAGTATAGTGTCGGC | 5.13 | 3.81 | 0.104 | 2.03 | -0.215 | 4.31 | 4.11 | 4.02 | 0.903 | 3.02 | 2.95 | 4.27 | -0.0213 | 0.00762 | 1.6 | 1.84 | -0.691 | 3.32 | -0.183 | 4.33
ATCGAAAGGTCGATGAGGTGAGTATACACCGTTT | 3.46 | 2.76 | -0.117 | 2.16 | 0.539 | 3.5 | 1.83 | 2.19 | 1.1 | 1.4 | 0.00502 | 1.61 | 1.01 | 0.136 | 1.49 | 2.58 | 1.07 | 2.98 | 0.305 | 3.37
TCTATTAGTTGTTTAGGGCAACCGAAACAGCGGA | 0.479 | 0.468 | 0.25 | 0.727 | 1.15 | 0.938 | -0.0257 | 2.1 | 3.88 | 2.99 | 1.98 | 1.19 | 1.27 | 0.951 | 0.794 | 0.621 | 0.33 | 0.698 | 1.2 | 1.13
CCTCGGAGGGCAGAAGGTCAGAGCTGTCCGCTTT | 1.58 | 1.92 | -0.356 | 1.12 | -1.06 | 2.48 | 0.613 | 2.48 | -0.473 | 1.44 | 0.357 | 0.981 | -1.69 | -1.6 | 0.905 | 1.94 | -0.405 | 2.53 | -0.604 | 3.69
ACAGACAGGTGAGAGAAGGTAACTCAGCTGGACG | 0.34 | -0.0792 | -0.413 | -0.366 | -0.81 | 0.165 | 0.832 | -0.247 | 0.0838 | 0.154 | 0.676 | 0.706 | 0.0985 | -0.367 | -0.0826 | -0.372 | -0.505 | 0.102 | -0.00725 | 0.565
ATATGTAGGTTATCGGGTGATTCAGTTTGCGCAT | 0.87 | 1.16 | 0.949 | 1.33 | 0.879 | 3.39 | 5.08 | 5.04 | 2.59 | 4.28 | 7.59 | 7.22 | 2.9 | 2.24 | 1.51 | 1.07 | 1.12 | 0.995 | 1.96 | 1.15
AATACAGGGTCATCGTGGGCCAGAGTACGCACAG | 7.26 | 6.08 | 2.41 | 4.65 | 0.911 | 5.96 | 6.73 | 5.81 | 2.73 | 4.56 | 2.57 | 4.37 | 0.764 | 1.07 | 2.16 | 4.59 | 0.368 | 4.92 | 0.514 | 4.36
CCGAGTAGGTTAGGGGGCATTCAGGCAACGGTGA | 1.36 | 1.91 | 0.834 | 4.42 | 6.02 | 4.43 | 6.67 | 7.33 | 5.18 | 7.46 | 2.55 | 4.72 | 4.62 | 4.7 | 2.25 | 2.19 | 1.47 | 2.41 | 0.807 | 2.11
GCTAGCAGGCCATTTGGGTCACACAATGACGGGC | 0.201 | 0.0992 | -0.68 | 0.327 | -0.778 | 1.89 | 1.2 | 1.09 | -0.147 | 0.392 | 2 | 2.63 | -0.238 | -0.979 | 0.139 | 0.906 | 0.00293 | 1.05 | -0.205 | 1.61
AGAATGAGGTTAGTAAGATCAGGGAATTGCGGTC | 0.169 | 0.283 | -0.393 | 0.342 | -0.18 | 1.6 | 1.07 | 1.06 | 0.16 | 0.634 | 2.97 | 2.49 | 0.854 | -0.148 | 0.454 | 0.1 | 0.333 | 0.331 | 0.721 | 1.22
GATACAGGGTCAAGTCCAGAGTACGCGTATTGAT | 7.3 | 4.84 | 0.0543 | 4.3 | 0.511 | 5.77 | 5.91 | 5.85 | 2.51 | 4.33 | 3.07 | 4.1 | 1.84 | 0.844 | 4.21 | 4.36 | 0.54 | 5.16 | 1.38 | 4.64
TATACAGGGTCAAATGCCAGAGTACGAATGTCGA | 7.66 | 6.63 | 3.82 | 5.33 | 3.42 | 6.33 | 7.57 | 6.6 | 3.95 | 5.73 | 2.62 | 4.6 | 3.56 | 3.07 | 3.17 | 4.3 | 1.12 | 5.47 | 1.22 | 4.55
GCGACTGGGGCATAGCAGGTTACCATAAGGTTGG | 0.397 | 0.135 | -0.575 | 0.25 | -0.915 | 1.2 | 1.02 | 0.684 | -0.371 | 0.318 | 3.87 | 2.96 | -0.728 | -0.706 | -0.174 | 0.0194 | -0.519 | 0.4 | -0.975 | 0.81
